According to ChEMBL document CHEMBL3988442, “University of Dundee, Small-Polar-MMV Screening Library” (2021):
The campaign covered roughly 48,000 compounds. About 13,000 (27%) showed an effect of 50% or more. Some of the results follow.

The compounds below were run on Wolbachia pipientis (assay: Anti-Wolbachia Cell-Based Screen). Conditions: 5 µM.
Type: functional
Parameters: scale not given: in the data most compounds retested in dose-response had high values

SMILES | Percent Effect
CNc1nc2c(c(C(=O)N3CCCC3)n1)CN(Cc1cc(C)no1)CC2 | 97.24%
CCNc1cc2c(nn1)CCN(C(=O)c1ccc3cc[nH]c3c1)C2 | 0.8681%
Cc1nc([C@@H]2C[C@@H]3CCN(C(=O)c4ccnnc4)C[C@H]3O2)sc1C | 3.729%
Cc1noc(C(C)C)c1C(=O)NCC(c1cccc(F)c1)N(C)C (stereo not given) | -3.913%
Cn1cc(NC(=O)c2ccccn2)cc(Cl)c1=O | -1.878%
CC(C)(C)OC(=O)NCCC(=O)N(CCC#N)Cc1ccco1 | 11.1%
CS(=O)(=O)NCCC(=O)Nc1ccccc1N1CCc2ccccc21 | 4.986%
CS(=O)(=O)CC(=O)N(CCN1CCOCC1)Cc1ccco1 | -25.1%
CN(C)CCOCC1CN(C(=O)c2cccnc2)Cc2ccnn2C1 (stereo not given) | -7.083%
COc1cccc(S(=O)(=O)CCNC(C)Cn2cccn2)c1 (stereo not given) | -1.101%
CC(C)(C)Oc1ccccc1CNC(=O)C1CCCOC1 (stereo not given) | -47.48%
CC(C(=O)N(C)C)S(=O)(=O)c1cc2c(cc1Cl)OCCO2 (stereo not given) | 4.925%
COc1ccccc1C(=O)Nc1c(C)cnn1CC1CC1 | -3.808%
O=C(c1ccc(Cl)cc1)N1CCC2(CC1)C(=O)Nc1ccccc12 | 0.2295%
COCC(=O)N1CCC2(CC1)COCCN2CCN(C)C.O=C(O)C(F)(F)F.O=C(O)C(F)(F)F | -13.01%
Cc1nc(CN(C)C2CCN(Cc3cccc4c3OCCO4)C2)no1 (stereo not given) | 98.62%
O=C1NCCN1C1CCCN(Cc2coc(-c3ccc(F)cc3)n2)C1 (stereo not given) | -1.248%
CN(C)CC(=O)N1CCCC1c1ccccn1 (stereo not given) | 98.84%
NC1(C(=O)NCC2CCCN(Cc3ccccc3F)C2)CCCC1 (stereo not given) | -12.52%
CC(C)NC(=O)c1nc(Cn2c(C(F)(F)F)nc3ccccc32)no1 | 97.59%
CCc1ncc2c(n1)CN(C(C)C(=O)N1CCOCC1)CC2 (stereo not given) | -13.62%
COc1ccc(CNc2c(C)nn(C(C)C)c2C)cc1 | -4.166%
O=C(CSC1=NS(=O)(=O)c2cc(F)ccc2N1)c1ccc(Cl)cc1 | 4.147%
COCc1ccc(CNC(=O)C2=NN(c3ccccc3)C(=O)CN2)cc1 | -5.383%
CC(=O)N1CCC(C(=O)N2CCC(=Cc3cccc(F)c3)CC2)CC1 | 0.4533%
C[C@]1(O)CCN(Cc2cccnc2)C[C@@H]1Oc1cccc(F)c1 | 99%
Cc1ccsc1CNc1cc(N2CCCC2CO)ncn1 (stereo not given) | 12.33%

SMILES | Percent Effect
CNS(=O)(=O)c1ccccc1N1CCN(C(C)C(=O)OC)CC1 (stereo not given) | -10.15%
Cc1ccc(CNC(CCO)C2CCCCC2)nc1 (stereo not given) | 14.22%
Cc1nc(CN2CCCC3(CCN(c4cnn(C)c4)C3=O)C2)cs1.O=C(O)C(F)(F)F (stereo not given) | 93.19%
CC(C(=O)NC1CC1)S(=O)(=O)Cc1noc(C(C)(C)C)n1 (stereo not given) | 12.74%
CN(C)c1cc(C(=O)N2CCN(S(C)(=O)=O)CC2)ccn1 | -8.698%
CC(C)COCc1cncc2c1CCN(Cc1cnn(C)c1)C2.O=C(O)C(F)(F)F.O=C(O)C(F)(F)F | -4.372%
COc1ccc(-c2nccn2C[C@@H]2CCCN3CCCC[C@H]23)cc1 | -24.08%
CCOC(=O)[C@]12CCCN(Cc3ccco3)C[C@H]1CN(CCN(C)C)C2.O=C(O)C(F)(F)F.O=C(O)C(F)(F)F.O=C(O)C(F)(F)F | 13.18%
CN(C)c1cc(CNC(=O)Nc2nccs2)ccn1 | 125%
CCC(CC)c1nnc(NC(=O)N2CCCC(NC(C)=O)C2)s1 (stereo not given) | -9.059%
CC(C)(NCc1ccc(C#N)cc1)c1ccc2c(c1)OCO2 | 0.339%
CNS(=O)(=O)Cc1ccccc1CNc1ccc(C#N)cn1 | 4.345%
CCNC(=O)NCc1ccnc(N(C)C)n1 | -21.64%
Cc1nc(C)n(CC2CN(CCc3cccs3)CCO2)n1 (stereo not given) | -47.87%
Cc1cc(OCC(=O)NS(=O)(=O)c2c(C)noc2C)ccc1Cl | -5.411%
Cc1noc(C)c1C(=O)N1CC[C@H]2C[C@@H](c3ccncn3)O[C@@H]2C1 | -6.202%
COCC1COCCC12CCN(S(=O)(=O)c1cccnc1)CC2.O=C(O)C(F)(F)F (stereo not given) | 117.9%
COc1ccc(CN2CCN(S(=O)(=O)c3cc(C(=O)O)cs3)CC2)cc1 | 1.54%
COc1ccc2[nH]c(C[C@@H]3C[C@@H](C(C)C)[C@H](CN(C)C)C=C3C)nc2c1 | -3.029%
COCc1cncc2c1CCN(C(=O)c1ccsc1)C2 | -1.861%
Cn1cc(C(=O)NCC2CCN(C(=O)NCC(F)(F)F)CC2)cn1 | -3.622%
COC(=O)N(C)CCCC(=O)Nc1[nH]nc(-c2ccncc2)c1C | -7.715%
COCCO[C@H]1CCN(c2ccc(C)nn2)[C@H]1Cc1cccnc1.O=C(O)C(F)(F)F.O=C(O)C(F)(F)F | 97.63%
COCc1nccc(C2CCCN(Cc3cccc(F)c3)C2)n1 (stereo not given) | -13.68%
Cc1ccc(N2CC[C@@H](NC(=O)c3cnccn3)[C@H](O)C2)nn1 | 13.4%
CC(C#N)CSc1ccccc1NCC(=O)NC1CCCCC1 (stereo not given) | -11.09%
O=C(NC1CC1)c1nc(Cn2c(C(F)F)nc3ccccc32)no1 | 97.34%

SMILES | Percent Effect
Cc1cnnn1Cc1nnn2c1CN(Cc1ccccn1)CCC2.O=C(O)C(F)(F)F | -8.238%
CCNc1cc2c(nn1)CCN(C(=O)C1COc3ccccc3C1)C2 (stereo not given) | 3.402%
CC(C)n1cnc(C2CN(C)c3ccc(C(=O)NC4CCCC4)cc32)n1 (stereo not given) | -4.903%
CC(C)(C)c1ncc(CNCC2CCCN2c2cccnn2)s1 (stereo not given) | 130.1%
Cn1cc(-c2nnc3sc(C4CCC4)nn23)cn1 | 131.8%
CNS(=O)(=O)c1ccccc1N1CCN(C(=O)NC(C)C)CC1 | -1.761%
COc1cccc(CCCn2cnnc2[S+](C)[O-])c1 (stereo not given) | 5.279%
Cc1cnn(CC2CCCN2C(=O)c2ccccc2-n2cnnn2)c1 (stereo not given) | 114.3%
CN1CC2(CCCN(c3cc(N4CCCCC4)ncn3)C2)OC1=O (stereo not given) | -3.477%
N[C@@H]1CC[C@@H](NC(=O)c2ccccc2OC(F)(F)C(F)F)C1 | 3.993%
COCC(=O)N[C@H](C(=O)NC(C)c1cc(C)ccc1C)C(C)C (stereo not given in full) | -5.803%
COc1cccc(-c2ncc(CN3C[C@@H]4CC[C@H](C3)N(C)C4=O)s2)c1 | 4.635%
CNC(=O)C(C)(C)N1CCC[C@H]1C(=O)NCC1CC1 | 11.03%
CC(C)c1cc(N2CCC(C(C)N3CCCC3)CC2)n2nccc2n1 (stereo not given) | -4.218%
CN(Cc1ccccc1)c1ncccc1CNC1CCSCC1 | -9.19%
COc1c(C)cnc(CNC(=O)c2cnc3onc(C)c3c2)c1C | 104.5%
Cc1nc(-c2ccccc2)ccc1C(=O)N1CCN(CCO)CC1 | 1.858%
O=C(NCC(c1ccccc1)N1CCOCC1)Nc1cn[nH]c1 (stereo not given) | 127.8%
CCOC(=O)C1CCN(C(=O)Cn2ccc3cc(Br)ccc32)CC1 | 16.73%
O=C1CN(c2ccc(CNC(=O)NCCO)cc2)CCN1 | 104.3%
Cc1cc(C)n(CC2CN(CCC(=O)NC3CCCCC3)CCO2)n1 (stereo not given) | 118.1%
Fc1ccccc1C(CNc1ccncn1)N1CCCC1 (stereo not given) | 123.2%
OCCOCCN1CCCC1c1cccc(Cl)c1 (stereo not given) | -3.053%
Cc1ccc(S(=O)(=O)N2C[C@H]3C[C@H](NC(=O)c4ccnn4C)[C@H]3C2)cc1 | -12.92%
CS(=O)(=O)NCc1n[nH]c2c1CCN(C(=O)c1ccsc1)C2 | -6.349%
CC(NCc1cccc(C#N)c1)c1ccccn1.Cl (stereo not given) | -10.04%
Cc1cccc2cc(C(=O)N3CCSCC3)n(C)c12 | -17.56%

SMILES | Percent Effect
O=C(NCc1ccc(Br)c(F)c1)Nc1cn[nH]c1 | 110.2%
CN(C)C(=O)N1C[C@@H]2COC[C@]2(c2nnc(C3CC3)o2)C1 | 1.303%
CC(C)(O)CNC(=O)c1sccc1Br | 4.512%
O=C(NCCN1CCNCC1)c1nc2ccccc2c(=O)[nH]1 | -2.833%
O=C1NCCCCC1SCc1coc(-c2ccccc2)n1 (stereo not given) | -18.22%
COc1cccc(F)c1C(=O)N1C[C@@H](CN(C)CCO)[C@@H](CO)C1 | 0.09463%
CCOCC1CN(S(=O)(=O)N(C)C)Cc2cnn(C)c21.O=C(O)C(F)(F)F (stereo not given) | -5.434%
Cc1nc(C2CCNCC2)cc(N2CCCC(C(=O)NCCCO)C2)n1 (stereo not given) | 12.53%
CC(O)CN1CCN(C(=O)c2ccc(Br)o2)CC1 (stereo not given) | -12.79%
CCN(C(=O)CN1CCCC1Cc1ccccc1)c1ccccc1 (stereo not given) | 22.38%
COc1ccccc1OCC(=O)N1CCC[C@]2(C[C@@H](OC)CO2)C1 | -30.12%
CC(NC(=O)c1cccc(CN2CCN(C)CC2)c1)c1nccs1 (stereo not given) | 12.68%
Cc1cccc(C2CCCN(C(=O)CN3C(=O)CCNC3=O)C2)c1 (stereo not given) | 2.396%
CS(=O)(=O)c1nnc(NC(=O)CCc2cc(F)ccc2F)[nH]1 | -16.39%
Cc1nc(C2CCCN(C(=O)Cn3ccccc3=O)C2)no1 (stereo not given) | -7.453%
CNC(=O)c1cc(-c2ccccc2OC)[nH]n1 | 118.3%
Cn1cc(C(=O)NC[C@@H]2OC[C@H]3CN(S(C)(=O)=O)CC[C@H]32)cn1 | -9.663%
O=c1[nH]c2c(c(=O)n1C1CCCCC1)CCC2Nc1ccccc1 (stereo not given) | -8.343%
NC(=O)c1cccc(C(=O)N2CCCC(n3ccnc3)C2)c1 (stereo not given) | 111.9%
COc1cc(C(=O)N2CCCC(n3cncn3)C2)ccc1C (stereo not given) | 123.7%
CCOc1ccc(CN(CCC#N)CCN2CCOCC2)cc1OC | 119.9%
Cc1nc(N2CCC3(CCCN(CC4CC4)C3=O)C2)c2sccc2n1 (stereo not given) | -31.46%
Cc1cn(Cc2ccc(F)c(F)c2)nc1N | 106.9%
CC(C)NC(=O)[C@@H]1CCO[C@@H]2CCN(c3ncccn3)C[C@@H]21.O=C(O)C(F)(F)F | -3.581%
